# Data published in the supplement of paper PMC7411054.
# Counter-ions that a name gives are not always drawn.
# How the values were obtained:
# Details in all cases: treatment time: 24 h
# A549-ACTB-RAB5A [1] = experiment: lowest phenotypically active concentration; higher = less potent
# How it was run: (§1)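 Fifteen reporter lines derived from A549, HepG2 and WPMY1 cells by gene editing, carrying BFP for segmentation plus GFP and RFP/FusionRed markers, were exposed to 0.3, 1, 3 or 9 µM for 24 h in four wells each and imaged live. Live-cell features from each well were normalised to solvent control wells. A well set counted as deviating when ≥3 of 4 wells lay beyond the 95th percentile of control Euclidean distances, and as reproducible when the median replicate Pearson correlation exceeded the 95th percentile of non-replicates. Phenotypic activity was assigned only when both criteria were met.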
# A549-GM130-SQSTM1 [2] = experiment: as above
# How it was run: as §1
# A549-TUBA1B-RELA [3] = experiment: as above
# How it was run: as §1
# WPMY1-CANX-COX4 [4] = experiment: as above
# How it was run: as §1
# A549-ACTB-RAB5A [5] = experiment: phenotypically active (imaging signature differs from DMSO and reproducible) at any of 0.3-9 uM (binary (1 = active, 0 = inactive)); higher = active
# How it was run: as §1
# A549-CANX-COX4 = experiment: as above
# How it was run: as §1
# A549-GM130-SQSTM1 [6] = experiment: as above
# How it was run: as §1
# A549-TP53BP1-CLTA = experiment: as above
# How it was run: as §1
# A549-TUBA1B-RELA [7] = experiment: as above
# How it was run: as §1
# HepG2-ACTB-RAB5A [8] = experiment: as above
# How it was run: as §1
# HepG2-CANX-COX4 = experiment: as above
# How it was run: as §1
# HepG2-GM130-SQSTM1 = experiment: as above
# How it was run: as §1
# HepG2-TP53BP1-CLTA = experiment: as above
# How it was run: as §1
# HepG2-TUBA1B-RELA = experiment: as above
# How it was run: as §1
# WPMY1-ACTB-RAB5A = experiment: as above
# How it was run: as §1
# WPMY1-CANX-COX4 [9] = experiment: as above
# How it was run: as §1
# WPMY1-GM130-SQSTM1 = experiment: as above
# How it was run: as §1
# WPMY1-TP53BP1-CLTA = experiment: as above
# How it was run: as §1
# WPMY1-TUBA1B-RELA = experiment: as above
# How it was run: as §1
# HepG2-ACTB-RAB5A [10] = experiment: lowest phenotypically active concentration; higher = less potent
# How it was run: as §1
Compound,lowest phenotypically active concentration (A549-ACTB-RAB5A [1]),lowest phenotypically active concentration (A549-GM130-SQSTM1 [2]),lowest phenotypically active concentration (A549-TUBA1B-RELA [3]),lowest phenotypically active concentration (WPMY1-CANX-COX4 [4]),phenotypically active (A549-ACTB-RAB5A [5]),phenotypically active (A549-CANX-COX4),phenotypically active (A549-GM130-SQSTM1 [6]),phenotypically active (A549-TP53BP1-CLTA),phenotypically active (A549-TUBA1B-RELA [7]),phenotypically active (HepG2-ACTB-RAB5A [8]),phenotypically active (HepG2-CANX-COX4),phenotypically active (HepG2-GM130-SQSTM1),phenotypically active (HepG2-TP53BP1-CLTA),phenotypically active (HepG2-TUBA1B-RELA),phenotypically active (WPMY1-ACTB-RAB5A),phenotypically active (WPMY1-CANX-COX4 [9]),phenotypically active (WPMY1-GM130-SQSTM1),phenotypically active (WPMY1-TP53BP1-CLTA),phenotypically active (WPMY1-TUBA1B-RELA),lowest phenotypically active concentration (HepG2-ACTB-RAB5A [10])
O=C(O)[C@@H]1[C@H]2C[C@H]3c4[nH]c5ccccc5c4CCN3C[C@@H]2CC[C@@H]1O [Yohimbinic acid monohydrate],9 µM,3 µM,9 µM,9 µM,1 (active),0 (inactive),1 (active),1 (active),1 (active),0 (inactive),0 (inactive),0 (inactive),0 (inactive),0 (inactive),1 (active),1 (active),1 (active),1 (active),1 (active),
CN1[C@@H]2CC[C@H]1C[C@@H](OC(c1ccccc1)c1ccccc1)C2 [benztropine],9 µM,9 µM,9 µM,9 µM,1 (active),0 (inactive),1 (active),1 (active),1 (active),1 (active),1 (active),0 (inactive),1 (active),1 (active),0 (inactive),1 (active),1 (active),0 (inactive),1 (active),9 µM
O=C([C@H](Cc1cccc(C(F)(F)F)c1)NS(=O)(=O)c1cc(F)c2c(c1)CCNC2)N1CCCC1 [(S)-PFI 2 hydrochloride],9 µM,9 µM,,,1 (active),0 (inactive),1 (active),0 (inactive),0 (inactive),0 (inactive),0 (inactive),0 (inactive),0 (inactive),0 (inactive),0 (inactive),0 (inactive),0 (inactive),0 (inactive),0 (inactive),
CCOP(=O)(OCC)C(=Cc1cc(C(C)(C)C)c(O)c(C(C)(C)C)c1)P(=O)(OCC)OCC,9 µM,9 µM,,,1 (active),0 (inactive),1 (active),0 (inactive),0 (inactive),0 (inactive),0 (inactive),0 (inactive),0 (inactive),0 (inactive),0 (inactive),0 (inactive),0 (inactive),0 (inactive),0 (inactive),
COc1ccc(CNC(=O)Nc2ncc([N+](=O)[O-])s2)cc1,9 µM,9 µM,9 µM,9 µM,1 (active),0 (inactive),1 (active),1 (active),1 (active),0 (inactive),0 (inactive),0 (inactive),0 (inactive),0 (inactive),0 (inactive),1 (active),1 (active),1 (active),0 (inactive),
O=C([C@@H](Cc1cccc(C(F)(F)F)c1)NS(=O)(=O)c1cc(F)c2c(c1)CCNC2)N1CCCC1 [(R)-PFI 2 hydrochloride],9 µM,9 µM,9 µM,,1 (active),0 (inactive),1 (active),0 (inactive),1 (active),0 (inactive),0 (inactive),0 (inactive),0 (inactive),0 (inactive),0 (inactive),0 (inactive),0 (inactive),0 (inactive),0 (inactive),
